From PubChem BioAssay (Tox21)
Inconclusive results are not listed. Where a call stands in place of a potency, no number is given. Active and inactive are the calls of the source. Calls come from the whole dose curve; as a rule, active = well fitted cell-killing curve with a large enough effect in the repeat runs; inconclusive = weak or mixed curves, or effect the other way; inactive = flat fitted curve, though single readings scatter.

Test: qHTS RealTime-Glo MT Cell Viability Assay in HEK293 cells - 32 hour (AID 1224868); note: nearly all actives have a fitted effect of over 50% in size; for activity change, negative = cytotoxic: top concentration of the series differs between compounds
Settings: RealTime-Glo luminescence; series mostly up to 76.8 µM
Description: National Center for Advancing Translational Sciences [NCATS]
NIH Chemical Genomics Center [NCGC]
U.S. Environmental Protection Agency [EPA]
National Institutes of Environmental Health Sciences [NIEHS]
National Toxicology Program [NTP]
U.S. Food and Drug Administration [FDA]
Measure of cell viability is critical in the cell-base assay. Analysis of cell viability is necessary for the characterization of cell responses to cytotoxic drugs and environmental stress. A RealTime-Glo MT Cell Viability Assay to monitor cell viability in real time of continues cell culture during 40 hours of compound treatment was used to screen Tox21 10K library compounds in Hek293 cells. The RealTime-Glo MT Cell Viability Assay is a nonlytic, homogeneous, bioluminescent method to measure cell viability in real time using a simple, plate-based method. The assay involves adding NanoLuc luciferase and a cell-permeant prosubstrate to cells in culture. Viable cells reduce the proprietary prosubstrate to generate a substrate for NanoLuc luciferase. This substrate diffuses from cells into the surrounding culture medium, where it is rapidly used by the NanoLuc Enzyme to produce a luminescent signal. The signal correlates with the number of viable cells, making the assay well suited for cytotoxicity studies.
Tox21 Assay Protocol Summary:
The mixture of Hek293 cell suspension and reagents were dispensed at 600cells/6 ul/well in 1536-well tissue culture treated black solid bottom plates using a Multidrop dispenser. After the assay plates were incubated at a 37 C/5% CO2 incubator for 5 hours, 23 nL of compounds dissolved in DMSO, positive and negative controls was transferred to the assay plate by a pintool work station. The plates were incubated at 37 C for 40 hours. The luminescence intensity were measured at 0h, 8h, 16h, 24h, 32h and 40h time points using ViewLux plate reader during compound treatment.
Potency is the fitted concentration of half-maximal effect.

SMILES | Potency | activity change, negative = cytotoxic
O=C1C(O)=C(O)C(=O)C(O)=C1O | inactive | –
C[N+]1(C)CCC(OC(=O)C(O)(c2ccccc2)C2CCCC2)C1 (stereo not given) | inactive | –
O=C(CS)Nc1ccccc1 | inactive | –
CC/C=C\CCOC(=O)CC | inactive | –
NCC(=O)O | – | 7.53% [at 15.8 µM] (inactive)
COc1ccc(C(=O)c2ccc(OC)cc2O)c(O)c1 | 27.7 µM (active) | –
CC(C)O.CC(C)O.CCOC(=O)/C=C(\C)O.CCOC(=O)/C=C(\C)O.[Ti] | inactive | –
CN(C)CCCN1c2ccccc2Sc2ccccc21 | inactive | –
COc1cc(C(=O)OCCCN2CCCN(CCCOC(=O)c3cc(OC)c(OC)c(OC)c3)CC2)cc(OC)c1OC | 9.52 µM (active) | –
CC(=O)c1ccc2c(c1)N(CCCN1CCC(CCO)CC1)c1ccccc1S2 | 21.3 µM (active) | –
COC(=O)c1ccc(I)cc1S(=O)(=O)NC(=O)Nc1nc(C)nc(OC)n1 | inactive | –
CN1CCC(N(Cc2cccs2)c2ccccc2)CC1 | inactive | –
C#C[C@]1(O)CC[C@H]2[C@@H]3CCc4cc(OC5CCCC5)ccc4[C@H]3CC[C@@]21C | 23.9 µM (active) | –
COc1ccnc(CS(=O)c2nc3ccc(OC(F)F)cc3[nH]2)c1OC (stereo not given) | inactive | –
O=C(O)C1(C(=O)Nc2ccc(Cl)cc2Cl)CC1 | inactive | –
CC(C)CC(=O)C1C(=O)c2ccccc2C1=O | inactive | –
C=C(C)C(=O)OCCOCC | inactive | –
Cc1ccc(N=Nc2c(O)c(C(=O)O)cc3ccccc23)c(S(=O)(=O)O)c1 | inactive | –
O=C(Cl)c1cc(C(=O)Cl)cc(C(=O)Cl)c1 | 49 µM (active) | –
CC(C)(C)OCC1CO1 (stereo not given) | inactive | –

SMILES | Potency | activity change, negative = cytotoxic
CC1=CCCC(C)(C)C12CCC(C)O2 (stereo not given) | inactive | –
COc1cc2c(cc1OC)C(C(C(=O)N(CCc1ccc(OC)c(OC)c1OC)CCc1ccc(OC)c(OC)c1OC)c1ccccc1)=NCC2 (stereo not given) | 3.38 µM (active) | –
Nc1ccc([N+](=O)[O-])c(C(F)(F)F)c1 | inactive | –
Nc1ccccc1S(=O)(=O)c1ccccc1 | inactive | –
CN1C[C@H]2c3ccccc3Oc3ccc(Cl)cc3[C@@H]2C1 | inactive | –
CCc1cc(C2=C(C(=O)O)N(c3ccccc3C(F)(F)F)S(=O)(=O)c3ccccc32)cc2c1OCO2 | inactive | –
Cc1ncc(CO)c(C=O)c1O | inactive | –
O=CC1CC=CCC1 (stereo not given) | inactive | –
CNCCCCOc1ccccc1Cc1ccccc1 | 23.9 µM (active) | –
CCCCc1ncc(/C=C(\Cc2cccs2)C(=O)O)n1Cc1ccc(C(=O)O)cc1 | inactive | –
C[N+](C)(C)CCOC(=O)CCC(=O)OCC[N+](C)(C)C | inactive | –
C[Si](C)(CCCN)O[Si](C)(C)CCCN | inactive | –
CCOC(=O)Cc1cccc2ccccc12 | inactive | –
Cc1ccc(C(C)OC(=O)C2(C)CCC(C(=O)O)C2(C)C)cc1 (stereo not given) | inactive | –
O=C(NCCO[N+](=O)[O-])c1cccnc1 | inactive | –
Cc1c(N)cccc1[N+](=O)[O-] | inactive | –
CCC(C)O (stereo not given) | inactive | –
O=C(Nc1ccc(S(=O)(=O)N2CCOCC2)cc1)c1cc(Cl)ccc1NS(=O)(=O)c1ccc(Cl)s1 | inactive | –
COCC(C)OC(C)=O (stereo not given) | inactive | –
C#CCN(C)CCCOc1ccc(Cl)cc1Cl | inactive | –
